An excerpt weighted towards active compounds, which were near 3.3% of everything screened.
PNC assembly inh: inhibitors of perinucleolar compartment assembly; PC3M PTB-GFP, PNC prevalence imaging, 16 h; hits give low values; activity change (PNC), negative = inhibition, % at 10 µM; 140,000 tested, 3.1% active; AID 2417;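 active means readout at or below -70, meaning at least 70% loss of cells showing the perinucleolar compartment, a nuclear body marking cancer cells; inconclusive means readout between -30 and a set limit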;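 further: plate controls were DMSO wells for no effect and camptothecin positive control wells for full effect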
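PC3M cells stably expressing PTB-GFP, 750–1000 cells/well, treated 16 h at 37 °C with compound (23 nl of library stock), in duplicate. After paraformaldehyde fixation and Hoechst stain, imaged at 20x; PNC prevalence scored by image analysis.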
HTT aggregate: reduces HttQ103-GFP aggregates in PC12 cells. PC12 HttQ103-GFP aggregates, Acumen cytometry, 40 h. Potency, µM (titrated, usually from 46.1 µM), for the others: at the highest dose activity change, negative = inhibition, actives largely listed as inhibitors. 220,000 tested, 1.1% active. AID 1688; further: potency means the concentration at half of the fitted maximal effect; on the % scale 0 is the no-effect control and ±100 the full control effect; nearly all actives have a fitted effect of over 60% in size
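Using laser scanning cytometry, GFP-positive aggregates were counted after lysis of PC12 cells induced with 100 nM tebufenozide to express HTT exon 1 Q103–GFP. Compounds were tested in titration.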
IMPase inh: cell-permeable inhibitors of inositol monophosphatase (IMPase) | CHO-M1 cells, IP1 accumulation, HTRF TR-FRET ratio | inhibition (IP1 accumulation), % at 46.1 µM | 120,000 tested, under 10 active; active means well fitted curve in the direction sought with a large enough effect in the signal ratio, not every such curve was filed as active; inconclusive means small, poorly fitted or top-dose-only effect, or a change in a side signal; inactive means no such curve, though single readings can be large or run the other way; the % refers to the signal ratio;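 further: cells stimulated with carbachol in lithium chloride buffer; plate controls were DMSO basal wells for no effect and reference inhibitor wells for full effect; higher means more IMPase inhibition seen as more IP1 and lower FRET ratio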
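Cellular IMPase inhibition is scored as a rise in cytosolic IP1, detected by competitive TR-FRET between d2-labelled IP1 and a europium anti-IP1 antibody. M1-expressing CHO cells were stimulated with carbachol for 30 min at 37C, with lithium (50 mM LiCl) present in the buffer.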
12-hLO inh: inhibitors of human 12-lipoxygenase (ALOX12) | purified 12-hLO, xylenol orange hydroperoxide absorbance | Potency, µM (series often up to 57.1 µM), for the others: at the top dose activity change, negative = inhibition, hits mostly inhibitors | 150,000 tested, 0.12% active; further: potency means the concentration at half of the fitted maximal effect; on the % scale 0 is the no-effect control and ±100 the full control effect; nearly all actives have a fitted effect of over 55% in size
Target sequence (P18054 whole entry, looked up): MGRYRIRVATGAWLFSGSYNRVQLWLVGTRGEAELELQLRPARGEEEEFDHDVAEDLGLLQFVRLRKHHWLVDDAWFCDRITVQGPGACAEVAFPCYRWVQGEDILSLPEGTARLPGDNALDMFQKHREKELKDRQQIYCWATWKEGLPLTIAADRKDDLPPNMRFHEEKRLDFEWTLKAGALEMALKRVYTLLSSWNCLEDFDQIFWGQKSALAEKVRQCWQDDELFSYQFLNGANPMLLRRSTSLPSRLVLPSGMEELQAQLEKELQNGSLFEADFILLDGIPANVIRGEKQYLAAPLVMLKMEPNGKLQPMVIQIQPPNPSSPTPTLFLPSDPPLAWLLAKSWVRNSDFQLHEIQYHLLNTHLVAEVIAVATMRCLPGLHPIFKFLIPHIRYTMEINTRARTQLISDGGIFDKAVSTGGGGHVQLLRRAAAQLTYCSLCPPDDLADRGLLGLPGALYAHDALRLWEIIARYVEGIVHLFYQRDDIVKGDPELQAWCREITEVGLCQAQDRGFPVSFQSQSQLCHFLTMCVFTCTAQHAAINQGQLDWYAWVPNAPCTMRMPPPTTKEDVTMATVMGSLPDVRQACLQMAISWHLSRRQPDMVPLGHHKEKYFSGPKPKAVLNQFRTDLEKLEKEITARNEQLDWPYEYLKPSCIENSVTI
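Purified human 12hLO (150 nM), preincubated 15 min with compound, then 40 uM arachidonic acid for 30 min, room temperature, Hepes pH 7.0 with 0.01% Triton X-100. Hydroperoxide detected by ferrous iron/xylenol orange; 573/405 nm absorbance ratio gives reaction progress.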
HTT cytoprotect: Huntington cell model cytoprotection by ATP luminescence; PC12 HTT-Q103 induced, cytoprotection, ATP luminescence, 40 h; Potency, µM (series often up to 56.4 µM), without a hit: cytoprotection (ATP increase), actives largely listed as activators; 230,000 tested, 0.14% active; further: potency means the concentration at half of the fitted maximal effect; % of control where 0% means no effect; nearly all actives have a fitted effect of over 45% in size
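Rat PC12, Q103 Htt exon1-GFP fusion, ecdysone promoter; tebufenozide inducer 100 nM final; compound titration; qHTS, 1500 cells/well; ATPlite luminescent read.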
NPSR antag: antagonists of human neuropeptide S receptor cAMP signaling; CHO-NPSR cells, cAMP TR-FRET, antagonist mode; Potency, µM (top dose mostly 38.3 µM), for inactives: at the highest dose activity change, negative = inhibition, actives largely listed as inhibitors; Q6W5P4; 220,000 tested, 1% active; AID 1461; further: potency means the concentration at half of the fitted maximal effect; on the % scale 0 is the no-effect control and ±100 the full control effect; nearly all actives have a fitted effect of over 50% in size
* = called active by the depositor; ! = not confirmed by another sample; [ ] = another dose, or the depositor's remark. Unless noted, the call rests on the fitted dose curve; in most records, active means well fitted curve in the direction sought with a large enough effect; inconclusive means small, poorly fitted or top-dose-only effect, or another doubt; inactive means no such curve, though single readings can be large; an effect the other way counts as inactive or inconclusive.

For CCOc1cc(/C=C\c2[nH]c(=O)[nH]c(=O)c2[N+](=O)[O-])ccc1OC(C)CC (stereo not drawn) the results were PNC assembly inh inconclusive, HTT aggregate inconclusive, IMPase inh inconclusive, 12-hLO inh -11%, HTT cytoprotect 2.5µM* and NPSR antag inconclusive.
For CCOC(=O)c1cc(OC(=O)c2ccccc2C)n(-c2ccccc2)n1 the results were IMPase inh -3.
For Cc1cnc(CNc2ncncc2-c2cccnc2)cn1 the results were HTT cytoprotect 10%.
Screening CC1(C)Oc2ccc3ccc(=O)oc3c2CC1=O returned HTT cytoprotect -30%.
Cc1ccccc1N1CCN(S(=O)(=O)c2ccc3oc(=O)ccc3c2)CC1 was read as PNC assembly inh 13, HTT aggregate 10µM*, IMPase inh -2, 12-hLO inh -3%, HTT cytoprotect 2%[10 µM] and NPSR antag -12%[46.1 µM].
Nc1ccc(-c2cnc(-c3ccc(N)cc3)nc2)cc1 was read as PNC assembly inh -123*, HTT aggregate 11%, IMPase inh -5, 12-hLO inh -5%, HTT cytoprotect -92% and NPSR antag -33%[7.67 µM].
For CCC(C)(C)C(=O)O[C@@H]1C[C@H](C)C=C2C=C[C@H](C)[C@@H](CC[C@H]3C[C@@H](O)CC(=O)O3)[C@H]21 the results were HTT aggregate -36%[20.6 µM], 12-hLO inh -3%[25.6 µM] and HTT cytoprotect -243%[17.1 µM].
CN1CCc2c(cc(O)c(O)c2Cl)[C@H](c2cccc(Cl)c2)C1 was read as IMPase inh 13, 12-hLO inh -11% and HTT cytoprotect -1%[1.9 µM].
CC(CN(C)C)NC(=O)c1ccc(-n2c(=O)c(=O)[nH]c3ccccc32)cc1 (stereo not drawn) was read as 12-hLO inh -5%.
Screening COc1cccc(NC(=S)/C(=C(\[O-])c2cc(C)n(-c3ccccc3F)c2C)[n+]2ccc(N(C)C)cc2)c1 returned HTT aggregate 13µM*, HTT cytoprotect -78% and NPSR antag -50%.
`CC1(C)CC(=O)C2=C(C1)N(c1ccc(Cl)cc1)C(=O)C2(O)C(F)(F)F` (stereo not drawn) gave PNC assembly inh inconclusive, HTT aggregate 30%, 12-hLO inh 3% and NPSR antag -3%.
Screening O=C(COc1ccc(S(=O)(=O)N2CCCC2)cc1Cl)NCc1ccco1 returned PNC assembly inh 7, HTT aggregate 1%, IMPase inh inconclusive, 12-hLO inh 0%, HTT cytoprotect -3% and NPSR antag -20%[46.1 µM].
`NC(=O)COc1ncn(-c2ccccc2)n1` gave PNC assembly inh -112*, HTT aggregate 13%, IMPase inh -3, 12-hLO inh 3%, HTT cytoprotect 1% and NPSR antag 0%[46.1 µM].
`CCOc1ccccc1C1CC(=O)Nc2cc3c(cc21)OCCO3` (stereo not drawn) gave PNC assembly inh -86*, HTT aggregate 15%, IMPase inh 6, 12-hLO inh -4%, HTT cytoprotect -120% and NPSR antag inconclusive.
`Cn1cc(C2=C(c3ccc(Cl)cc3Cl)C(=O)NC2=O)c2ccccc21` gave IMPase inh 7, 12-hLO inh -5%, HTT cytoprotect 32µM*! and NPSR antag -25%[46.1 µM].
CN1CCc2ccccc2[C@@H]1Cc1ccccc1NC(=O)c1sc2ccccc2c1Cl was read as 12-hLO inh -1%[11.4 µM] and HTT cytoprotect -4%[10 µM].
For CCc1c(C)nc2cc(-c3ccc(OC)c(OC)c3)nn2c1NCC1CC1 the results were PNC assembly inh inconclusive, HTT aggregate -82%, IMPase inh 24, 12-hLO inh -10%, HTT cytoprotect -14% and NPSR antag 13µM*.
COc1ccc(S(=O)(=O)Cc2ccc(C(=O)N3CCN(c4cc(Cl)ccc4C)CC3)o2)cc1 was read as PNC assembly inh 5, HTT aggregate 18µM*, IMPase inh 6, 12-hLO inh -1%, HTT cytoprotect 27% and NPSR antag -26%[46.1 µM].
For O=C(O)/C=C\C(=O)Nc1ccc2c(c1)-c1ccccc1C2 the results were 12-hLO inh -2%[11.4 µM] and HTT cytoprotect 3%[10 µM].
Screening C[C@H](CCCC(C)(C)O)[C@H]1CC[C@H]2[C@@H]3CC=C4C[C@@H](O)CC[C@]4(C)[C@H]3CC[C@]12C returned HTT aggregate -15% and HTT cytoprotect -3%.
`CCCCSc1nnc2c(n1)OC(c1ccc(Br)s1)Nc1ccccc1-2` (stereo not drawn) gave IMPase inh 3.
CCOC(=O)c1cnc(SC)nc1Oc1cccc(NS(=O)(=O)c2ccc(Cl)cc2)c1 was read as PNC assembly inh -100*, HTT aggregate 9%, IMPase inh 5, 12-hLO inh 9%, HTT cytoprotect -3%[10 µM] and NPSR antag -1%[46.1 µM].
`C/C(=N\N=C(/N)SC1CC(=O)N(c2ccccc2)C1=O)c1cccs1` (stereo not drawn) gave PNC assembly inh 54, HTT aggregate 1%, IMPase inh -2, 12-hLO inh 6%, HTT cytoprotect 0% and NPSR antag -15%[46.1 µM].
Screening CCCn1c(=N)c(C(=O)NC2CCCC2)cc2c(=O)n3cc(C)ccc3nc21 returned IMPase inh -9.
Screening O=C(NCc1ccco1)c1ccccc1NS(=O)(=O)c1cccs1 returned PNC assembly inh 47, HTT aggregate 7%, IMPase inh 1, 12-hLO inh -4%, HTT cytoprotect 1%[0.074 µM] and NPSR antag -3%[46.1 µM].
CCCCCCCC(=O)O[C@H](CC(=O)O)C[N+](C)(C)C was read as IMPase inh -3, 12-hLO inh 0% and HTT cytoprotect inconclusive.
CC1(C)CC(NC(=O)c2coc(=O)c(Br)c2)CC(C)(C)N1 was read as PNC assembly inh -100*, HTT aggregate -2%, IMPase inh -5, 12-hLO inh -3%, HTT cytoprotect -9%[0.074 µM] and NPSR antag -13%[46.1 µM].
`O=C1CCCN1CCC1CCN(C2CC(=O)N(c3ccc(F)cc3)C2=O)CC1` (stereo not drawn) gave PNC assembly inh -112*, HTT aggregate 17%, IMPase inh 12, 12-hLO inh -16%, HTT cytoprotect -12% and NPSR antag -16%[46.1 µM].
`Cc1cc2nc(-c3ccc(OCc4ccccc4Cl)cc3)cc(C(F)(F)F)n2n1` gave IMPase inh 2.
Cc1ccc(C2CC(=O)Oc3cc(C)c(Cl)cc32)cc1 (stereo not drawn) was read as 12-hLO inh -2%[0.00818 µM] and HTT cytoprotect 21%.
For C=CCOc1ccc(Cl)cc1CNC1CCCC1 the results were HTT aggregate -5%, HTT cytoprotect 22µM* and NPSR antag 1%.
